Results reported in PubChem BioAssay (NCI).
This is part of a sample that, as a whole, favours compounds with a hit. Of some 83,000 tested, about 20% had one in any assay.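 Growth was measured after 48 h exposure to one concentration of compound in 96-well plates. Values under 10 count as active.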 Active and inactive are the calls of the source.

These compounds were tested on A549/ATCC NSCLC (assay: NCI-60 one-dose screen, 48 h (100 = growth as untreated, 0 = no growth, -100 = all killed)). Conditions: 10 µM unless noted.
Protocol: Growth inhibition of the A549/ATCC human Non-Small Cell Lung tumor cell line is measured as a screen for anti-cancer activity. Cells are grown in 96 well plates and exposed to the test compound for 48 hours. Compounds are tested at a single concentration, which is 10^-5 M for most compounds. The reported endpoint is percent growth (GI% or GIPRCNT), where numbers from 0 - 100% represent growth inhibition, and numbers from -100% - 0 represent cell death. For example, a value of 40 represents 60% growth inhibition. A value of 0 means no net growth occurred over the course of the experiment. A value of -40 indicates 40% of cells at the beginning of the experiment died by the end of the experiment. A value of -100 means all cells are dead at the end of the experiment.
NCI-60 Human Tumor Cell Lines Screen was performed using the standard one-dose NCI protocol, which is described in more detail at https://dtp.cancer.gov/discovery_development/nci-60/default.htm.
Compounds with GIPRCNT values below 10 were considered active. Activity score was based on GIPRCNT using the following formula: […]
Score is 0 for GIPRCNT values of 100 or above, 50 for GIPRCNT values of 0, and 100 for GIPRCNT values of -100.

SMILES	growth
COc1ccc(CCN2C(=O)C(C)(C)SC2=S)cc1OC	101% (inactive)
CC/C=C\C[C@H]1CC=C2C(=O)C=C[C@@H]2CC=CCCCC(=O)O[C@@H](CCCCC)CC=C2C(=O)C=C[C@@H]2CC=CCCCC(=O)O[C@@H](CCCCC)CC=C2C(=O)C=C[C@@H]2CC=CCCCC(=O)O[C@@H](CCCCC)CC=C2C(=O)C=C[C@@H]2CC=CCCCC(=O)O1	39% [7.9 µM] (inactive)
Cc1cc(Cl)nc(N(CCNc2ccnc3cc(Cl)ccc23)Cc2ccco2)n1	60.6% (inactive)
O=C(O)/C(=C/c1ccc(O)cc1)c1ccccc1	93% (inactive)
CCN1CCN(C(=O)[C@@]2(C)CC[C@]3(C)CC[C@]4(C)C(=CC(=O)[C@@H]5[C@@]6(C)CC[C@H](OCCC#N)C(C)(C)[C@@H]6CC[C@]54C)[C@@H]3C2)CC1	84.1% (inactive)
N#CC1C(=N)Cc2ccccc2-c2ccccc21 (stereo not given)	42.1% (inactive)
C/C(=N/NC(N)=S)C(=O)O	76% (inactive)
OCCNc1nc(Nc2ccc(Cl)c(Cl)c2)nc2ccccc12	37% (inactive)
CCCCCCCN(CCCCCCC)C(=N)c1ccnc2ccccc12	-57.4% (active)
COc1cc(-c2cc3ncccc3c3nc(N)c4cccnc4c23)cc(OC)c1OC	12.7% (inactive)
Oc1ccc(CCC2CCCC(CCc3ccc(OCCF)cc3)N2)cc1 (stereo not given)	91% (inactive)
CC(C)(C)c1nc(-c2ccc(O)c(O)c2)cs1	55.7% (inactive)
COc1cc2c(cc1-c1c(C)noc1C)ncc1nc(C3CC3)n([C@H](C)COC(F)F)c12	36.1% (inactive)
C#CCn1c2c(c3ccccc31)C[C@]1(C)[C@H]3CC[C@@H]4[C@@H]5C(=CCC[C@H]5C(=C)C)CC[C@@]4(C)[C@]3(C)CC[C@H]1C2(C)C	102% (inactive)
Cc1cc2nc3c4cc([N+](=O)[O-])cc([N+](=O)[O-])c4n(CCN(C)C)c3nc2cc1C	73.5% (inactive)
C=C1CC[C@@H](C(=O)OC)Cc2nc(C)ccc21	98.5% (inactive)
O=C1c2cccc3cccc(c23)C(=O)N1CC#Cc1ccc2c3c(cccc13)C(=O)N(CCO)C2=O	97.3% (inactive)
COc1cc(OC)c2c(c1)c1nc3cc(C)c(C)cc3nc1n2CCN(C)C	80.4% (inactive)
O=S(=O)(NCCNc1cc(-c2cn(-c3ccccc3)nc2-c2cccc(O)c2)ccn1)c1ccc(Br)cc1	27.2% (inactive)
CC1(C)CC[C@]2(CO)CC[C@]3(C)C(=CC[C@@H]4[C@@]5(C)CC[C@H](NCO)C(C)(C)[C@@H]5CC[C@]43C)[C@@H]2C1	-50% (active)

SMILES	growth
CCOC(=O)C/C(=C\c1ccccc1)C(C)=O	67.4% (inactive)
COC(=O)[C@]12CC[C@@H](C(C)=O)[C@@H]1[C@H]1CC[C@@H]3[C@@]4(C)C/C(=C/c5cccnc5)C(=O)C(C)(C)[C@@H]4CC[C@@]3(C)[C@]1(C)CC2	51.4% (inactive)
Nc1nc2c(c(=O)[nH]1)C(c1ccc3c(c1)OCO3)C=C(C(=O)O)N2 (stereo not given)	99.2% (inactive)
O=C1C(=O)c2ccccc2C(O)=C1CCCc1ccc(C2CCCCC2)cc1	21.1% (inactive)
O=C1c2ccccc2NC(c2cn(-c3ccccc3)nc2-c2cccnc2)N1Cc1ccccc1 (stereo not given)	102% (inactive)
CC(C)(C)c1cc(-n2c(-c3ccc(Cl)cc3)nc3cc(C(=O)Nc4ccc(Cl)cc4)ccc32)n[nH]1	51.1% (inactive)
Cc1ccc(-c2ccc(Nc3ccccc3)nn2)cc1S(N)(=O)=O	79.4% (inactive)
Cn1cc(-c2csc(-c3cn(CCN)c4ccccc34)n2)c2cccnc21	40% (inactive)
COc1cc2ncnc(Nc3ccc(OCc4cccc(F)c4)c(Cl)c3)c2cc1NC(=O)C1CCCC1	65.2% (inactive)
Brc1ccc(Cn2nnnc2-c2ccn(-c3ccccc3)n2)cc1	67.8% (inactive)
O=C1CCCC=CC[C@H]2C=C(Cl)C(=O)C2=CC[C@H](CCCCC(F)(F)F)OC(=O)CCCC=CC[C@H]2C=C(Cl)C(=O)C2=CC[C@H](CCCCC(F)(F)F)OC(=O)CCCC=CC[C@H]2C=C(Cl)C(=O)C2=CC[C@H](CCCCC(F)(F)F)O1	93.7% [6.25 µM] (inactive)
Nc1c(C(=O)Nc2c(Cl)cccc2Cl)sc2nc3c(cc12)CCCC3	66.5% (inactive)
Brc1ccc2[nH]cc(-c3nc(-c4c[nH]c5ncccc45)cs3)c2c1	22.9% (inactive)
COc1cc(/C=N/NC(=S)NNC(=S)NC2CCCCC2)cc(OC)c1OC	100% (inactive)
Cn1c2c(Cl)c(Cl)ccc2c2c(C#N)c[nH]c(=O)c21	93.3% (inactive)
O=C(NCN1C(=O)c2cccc3cccc(c23)C1=O)N1CCC(Cc2ccccc2)CC1	89.8% (inactive)
Nc1c(C(=O)Nc2cccc3ccccc23)sc2nc3c(cc12)CCCC3	17.8% (inactive)
COc1cc2c(cc1-c1c(C)noc1C)ncc1nc(C3CCC(F)(F)CC3)n([C@@H](C)COC(F)F)c12	37.5% (inactive)
COc1ccc(-c2cc(/C=C/C(=O)c3ccc(N)cc3)[nH]n2)cc1	18.6% (inactive)
COc1ccc(/C=C(\C#N)c2cc3ccccc3n2C(C)=O)cc1	83.5% (inactive)
